TEAD-YAP block: TEAD-YAP interaction inhibition, primary screen, TEAD-YAP interaction inhibitor project, luminescence, HEK-TIYL cells; TEAD-Gal4/YAP UAS-luciferase luminescence; inhibition, % at 9.12 µM; 1.4% of 640,000 active; AID 1259422, 2018; in the data active = inhibition above about 32%;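 also: 0% = median of test compound wells and 100% = reference inhibitor wells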
MITF primary: MITF inhibitors, primary screen, biochemical, AlphaScreen, human. 0.91% of 650,000 active. AID 1259374, 2018. AlphaScreen MITF homodimerization, bead proximity signal. inhibition, % at 2.6 µM; in the data active = inhibition above about 50%;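 also: 0% = vehicle wells with protein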
GPR151 ag: activators of human GPR151, primary screen, cell-based, PathHunter beta-arrestin, luminescence. G-protein coupled receptor 151 (Homo sapiens), Q8TDV0. PathHunter beta-arrestin GPR151 cells. activation, % at 11.2 µM. 1% of 650,000 active; in the data active = activation above about 4.9%;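 also: 0% = median of compound wells and 100% = cells with positive control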
FBW7 activator: FBW7 E3 ligase activators, primary screen, biochemical, AlphaScreen, human; AID 1259310, 2017; normalized activity (activation), % at 26.1 µM; 0.13% of 650,000 active; AlphaScreen FBW7–phospho-cyclin E peptide binding, activator screen; in the data active = normalized activity above about 1.9%;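 also: purified mutant Fbw7 with reduced substrate affinity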
Target sequence (Q969H0 whole entry, looked up): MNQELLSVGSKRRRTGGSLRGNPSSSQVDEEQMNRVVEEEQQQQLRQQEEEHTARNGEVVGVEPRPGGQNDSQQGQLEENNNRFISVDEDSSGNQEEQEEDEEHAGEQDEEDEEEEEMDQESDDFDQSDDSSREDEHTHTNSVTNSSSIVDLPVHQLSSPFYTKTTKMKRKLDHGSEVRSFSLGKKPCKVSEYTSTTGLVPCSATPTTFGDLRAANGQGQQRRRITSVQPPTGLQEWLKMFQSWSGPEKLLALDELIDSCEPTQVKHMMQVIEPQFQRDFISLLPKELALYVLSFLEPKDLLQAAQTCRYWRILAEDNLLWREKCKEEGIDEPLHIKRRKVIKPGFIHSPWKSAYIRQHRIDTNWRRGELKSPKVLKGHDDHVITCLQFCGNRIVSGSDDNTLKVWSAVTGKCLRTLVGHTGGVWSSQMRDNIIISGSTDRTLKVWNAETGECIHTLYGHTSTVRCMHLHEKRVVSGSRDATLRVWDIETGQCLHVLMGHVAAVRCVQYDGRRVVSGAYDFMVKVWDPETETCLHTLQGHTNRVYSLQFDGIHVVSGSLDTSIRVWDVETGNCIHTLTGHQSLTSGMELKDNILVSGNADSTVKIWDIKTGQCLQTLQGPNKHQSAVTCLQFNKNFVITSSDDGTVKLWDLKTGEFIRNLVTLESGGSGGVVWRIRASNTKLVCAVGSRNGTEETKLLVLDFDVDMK
An asterisk follows results filed as active. Only some compounds are listed: those with a hit (about 3.5% of all), similar ones and a draw of the others.

SMILES	TEAD-YAP block	MITF primary	GPR151 ag	FBW7 activator
COc1ccc(S(=O)(=O)Nc2ccc3oc(=O)sc3c2)cc1[N+](=O)[O-]	-0.8	-1.1	0.4	-0.3
Nc1ccc(Oc2ccc3c(c2)C(=O)N(CCO)C3=O)cc1	42.2*	-1.4	-1.0	-0.1
COc1cc(OC)c(OC)cc1/C=C1\N=C(c2ccc(-c3ccccc3)cc2)OC1=O	4.7	3.8	1.5	0.1
Cc1c(/C=C(\C#N)c2ccccn2)cc(C#N)n1C	1.9	-9.7	0.9	-0.2
COc1cc(-c2ccc(NC(=O)Nc3ccccc3C)c(OC)c2)ccc1NC(=O)Nc1ccccc1C	45.1*	13.7	-1.7	0.5
CSc1ccc2nc(NC(=O)c3ccccc3C)sc2c1	-39.4	4.7	-5.6	0.0
Cc1ccc(C(=O)Cn2c3ccccc3n3nc(C)nc23)cc1	46.7*	0.3	-0.5	0.0
COc1cccc(-n2c(C)nn(CCCC(=O)O)c2=O)c1	-11.9	-17.8	-0.6	0.0
COc1ccc2nc(C)cc(Nc3ccc(Oc4ccc(Cl)cc4)c(Cl)c3)c2c1	44.3*	0.0	0.4	-0.1
O=C(Nc1ccc(Br)cc1Cl)C1CC(=O)N(C2CCCCC2)C1 (stereo not given)	-5.6	-10.2	0.2	0.0
COc1cc(-c2nc3ncccn3c2Nc2ccccc2)ccc1O	4.9	1.2	-1.2	0.0
Oc1c(C(c2ccncc2)N2CCCCC2)ccc2cccnc12 (stereo not given)	14.6	72.3*	0.1	-0.2
CCc1ccc(N(CC(=O)N2CCC(C(N)=O)CC2)S(C)(=O)=O)cc1	4.0	6.6	-0.2	0.3
CCOC(=O)C1=C(C)NC2=C(C(=O)CC(c3ccc(OC)c(OC)c3)C2)C1c1ccc(Cl)cc1Cl (stereo not given)	-1.1	10.8	-1.3	0.8
O=C(/C=C/Nc1ccc(Br)cc1Cl)c1ccco1	93.6*	10.7	-4.0	-0.2
CC(=O)c1cccc(NC(=O)c2cnn3ccccc23)c1	5.4	6.4	-2.8	-0.1
COc1ccc(Nc2nc(N3CCCC3)c3ccccc3n2)cc1	37.2*	-2.7	0.7	-0.2
CCCOC(=O)c1c(C)oc2c1cc(NS(=O)(=O)c1ccc(OCC)cc1)c1ccccc12	52.7*	-0.8	-1.4	-0.1
CCOC(=O)c1c(C)[nH]c(C(=O)N/N=C\c2cccc(OC)c2)c1C	45.7*	-2.3	0.7	0.0
CC(NC(=O)c1cc(S(=O)(=O)N2CCc3ccccc32)cn1C)c1ccccc1 (stereo not given)	-10.8	-12.7	1.5	0.0
CCc1ccc(N=C2N=C(N)c3ccccc32)cc1	-31.1	0.7	2.1	-0.1
COc1ccc(OCC(=O)Nc2nccs2)cc1	68.3*	2.1	-6.9	0.0
CCCCNS(=O)(=O)c1ccc2nc(SCC(C)=O)[nH]c2c1	33.6*	-12.2	4.6	-0.1
COc1ccc(N2CCN(c3ncnc4sc(C(=O)NCCN5CCOCC5)c(C)c34)CC2)cc1	-1.6	-0.3	0.0	-0.1
Cc1cccc(C2CC(=O)Nc3cc4c(cc32)OCCO4)c1 (stereo not given)	40.3*	19.4	-0.3	0.5
SMILES	TEAD-YAP block	MITF primary	GPR151 ag	FBW7 activator
COc1ccc(CNC(=O)CSc2nc3cc4c(cc3cc2C#N)OCCO4)cc1	61.3*	3.8	3.0	0.0
N#Cc1c(NC(=O)CSc2ncn[nH]2)sc2c1CCCC2	49.0*	4.4	-1.5	-0.1
Cc1sc(NC(=O)COc2ccccc2)c(C(N)=O)c1C	-73.9	24.5	1.3	0.2
Cc1cc(C)c2nc(SCC(=O)Nc3sccc3C(N)=O)cc(C)c2c1	44.7*	-3.8	1.2	0.1
Cc1nc2sc3c(c2c2nc(CCC(=O)O)nn12)CC(C)(C)OC3	9.8	-4.5	1.3	0.1
CCOCCCNc1c(-c2ccccc2)nc2ccc(Br)cn12	-39.3	-2.6	1.4	0.1
O=C(NCc1ccncc1)c1ccc2cncc(-c3cc4ccccc4o3)c2n1	31.7	-2.6	-0.2	-0.2
CCc1ccc(NS(=O)(=O)c2ccc3[nH]cc(C(=O)N4CCCCC4)c(=O)c3c2)cc1	-0.7	-4.7	0.0	-0.4
COc1cccc(-c2cc3nc4c(c(NCc5cccnc5)n3n2)CCC4)c1	42.2*	-0.8	-0.6	-0.1
C=CCN(CC=C)CCOc1ccccc1OC(C)C	-5.1	35.1	2.1	-0.1
OC[C@@H]1CCCN1c1ccnc2c(-c3ccc(O)cc3)cnn12	94.8*	-10.7	-0.5	-0.8
Cc1ccc(NC(=O)c2nn3c(C(F)(F)F)cc(-c4ccccc4)nc3c2Cl)cc1C	11.9	12.7	-0.5	0.5
O=C(CCCCC(=O)Nc1ccc(F)cc1F)Nc1ccc(F)cc1F	6.4	5.2	1.5	0.0
CCCN(C(=O)CCl)C1CCS(=O)(=O)C1 (stereo not given)	50.3*	4.7	0.0	-0.1
CC1CCN(c2nc3ncccc3nc2-c2ccccc2)CC1	-1.5	11.1	-0.3	2.1*
CC1=C(C(=O)c2ccccc2)C(c2ccccc2C(F)(F)F)NC(=O)N1 (stereo not given)	-11.2	8.5	-3.4	0.0
CCS(=O)(=O)c1ncc(Cl)c(C(=O)Nc2cccc(C(F)(F)F)c2)n1	34.1*	-1.9	-1.8	-0.1
COc1ccc(C(NC(C)=O)c2ccc3cccnc3c2O)cc1 (stereo not given)	85.8*	47.9	0.4	-1.8
O=C1CCCN1c1ccc(S(=O)(=O)Oc2ccc(Cl)cc2Cl)cc1	61.2*	-0.2	0.2	0.1
COc1cc(/C=c2/sc3nc(-c4cccs4)nn3c2=O)cc(OC)c1OC	3.8	-3.9	-1.0	0.1
Cc1ccc(C)n1-c1cc(C(=O)O)ccc1Cl	5.6	76.4*	-1.0	-0.6
CCC(C)NC(=O)CSc1nc2cc3c(cc2cc1C#N)OCO3 (stereo not given)	51.3*	9.3	-1.5	0.0
COc1ccccc1CNC(=O)c1ccc2cncc(-c3ccccc3)c2n1	64.7*	11.3	-0.1	0.2
O=C(c1cccc(F)c1)N1CCN(c2cc(-c3ccccc3)nc3ncnn23)CC1	0.7	14.0	0.5	-0.1
Cc1ccccc1N=CC1=C(O)c2ccccc2C1=O	86.7*	6.8	-0.5	0.0
SMILES	TEAD-YAP block	MITF primary	GPR151 ag	FBW7 activator
OC[C@@H]1CCCN1c1ccnc2c(-c3ccc(F)c(Cl)c3)cnn12	82.7*	17.1	-2.0	-0.1
Cc1c(C(=O)NCc2cccnc2)sc2ncnc(N3CCN(c4ccccn4)CC3)c12	34.7*	4.5	0.4	-0.1
CC1=C(C(=O)OCCOc2ccccc2)C(c2cccc(O)c2)C2=C(CCCC2=O)N1 (stereo not given)	-0.9	5.0	1.5	0.3
N#Cc1sc(NC(=O)c2ccc(F)c(F)c2)nc1Cl	26.4	-2.8	-12.0	0.1
Cc1ccc2oc(-c3cc(N)ccc3O)nc2c1	-34.8	7.2	-7.8	-0.1
CNC(=O)/C(C#N)=C/c1c(Oc2cccc(C)c2C)nc2ccccn2c1=O	27.5	9.2	-3.0	0.0
